CYP2C19 inhib: blocks human cytochrome P450 2C19 | P33261 | CYP2C19 Supersomes, luciferin-H EGE luminescence, 30 min | inhibition, % at 5 µM | 96,000 compounds, 21% hits | AID 778;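 active = CYP2C19 inhibition above a set limit at 5 µM in the primary screen, cut at about 50% in these data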
PostGolgi yeast: growth inhibition of a yeast mutant, post-Golgi transport screen; post-Golgi transport phenotypic cell assay; inhibition, % at 10 µM; 98,000 compounds, 0.9% hits;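 note: yeast cells grown in 1536-well plates; yeast grown about 18 h at 30C before absorbance read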
PostGolgi ctrl: growth of the yeast control strain, post-Golgi counter-screen | inhibition, % at 10 µM | efflux-deficient yeast background strain, growth absorbance A615, 16 h | AID 738 | 98,000 compounds, 5% hits
CYP2C9 act: activators of human CYP2C9; P11712; activation factor at 5 µM; recombinant CYP2C9, luciferin-H conversion, luminescence; active compounds read high; factor 1 = untreated enzyme, 0 = blocked; 96,000 compounds, 1.4% hits;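 active = activation factor of 2 or more for CYP2C9 at a 5 µM dose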
Target sequence (P11712 whole entry, looked up): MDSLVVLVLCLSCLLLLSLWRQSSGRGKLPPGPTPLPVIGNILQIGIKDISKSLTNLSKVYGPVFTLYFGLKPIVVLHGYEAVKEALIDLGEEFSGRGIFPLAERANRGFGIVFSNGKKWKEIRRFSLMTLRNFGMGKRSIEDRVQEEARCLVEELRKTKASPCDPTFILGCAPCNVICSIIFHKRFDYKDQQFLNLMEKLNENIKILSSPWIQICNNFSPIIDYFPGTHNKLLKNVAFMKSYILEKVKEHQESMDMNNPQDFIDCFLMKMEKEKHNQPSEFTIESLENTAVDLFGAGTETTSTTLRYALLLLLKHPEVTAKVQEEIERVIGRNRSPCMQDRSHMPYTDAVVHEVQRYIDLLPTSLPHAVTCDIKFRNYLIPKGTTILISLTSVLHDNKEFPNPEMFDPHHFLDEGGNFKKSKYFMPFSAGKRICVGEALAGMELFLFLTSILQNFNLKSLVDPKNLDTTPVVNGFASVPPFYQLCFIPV
CYP2C9 inh: human CYP2C9 inhibition. inhibition, % at 5 µM. P11712. 96,000 compounds, 20% hits. CYP2C9 Supersomes, luciferin-H conversion, luminescence. AID 777;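 active = blocking of liver enzyme CYP2C9 beyond about 50% at 5 µM, limit read from the data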
CYP2C19 activ: increases human CYP2C19 enzyme activity; P33261; recombinant CYP2C19, luciferin-H EGE luminescence; active compounds read high; 0 = fully inhibited enzyme, 1 = untreated enzyme; activation factor at 5 µM; 96,000 tested, under 10 active; AID 1025;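 active = activation factor of at least 2 at 5 µM in the primary screen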
Hits are given with their value; . = inactive; / = not tested or not shown. In the library only some 32% were active in any assay of this set; here they are far more common. Cut-off read from the data, not from the text of the source, unless noted: active = inhibition above about 30%; inactive = the rest.

SMILES	CYP2C19 inhib	PostGolgi yeast	PostGolgi ctrl	CYP2C9 act	CYP2C9 inh	CYP2C19 activ
O=C(NCc1ccccc1)c1c[nH]c2ccc(S(=O)(=O)Nc3ccc4c(c3)OCCO4)cc2c1=O	.	.	.	.	89	.
O=C(CCn1c(SCC(=O)NCc2ccco2)nc2ccccc2c1=O)NCCc1ccccc1	77.1	.	.	.	85.3	.
CCC(=O)N1CCN(c2ccccc2NC(=O)COc2ccccc2Cl)CC1	87	.	.	.	94	.
N#Cc1nc(COc2ccccc2F)oc1NCCCn1ccnc1	96.6	.	.	.	89.6	.
CC(C)Cn1c(SCC(=O)c2ccc(Cl)s2)nnc1-c1ccco1	67	.	.	.	72	.
Cc1ccc(NC(=S)NNC(=O)c2cn(C)nc2C)cc1	.	.	.	.	.	.
Cc1nc2scc(-c3cccs3)c2c(=O)o1	80	.	.	.	55	.
Cc1ccc(NC(=O)OCc2cn(-c3ccc(Cl)cc3)nn2)cc1	.	.	.	.	.	.
CCc1ccccc1N(C)C(=O)CCc1nc(-c2ccc(C)cc2)no1	.	.	44.4	.	62.8	.
Cc1cccc(-n2ncc3c(NCc4ccccc4)ncnc32)c1	.	.	.	.	.	.
O=C(c1ccccc1)N1CCN(C(=O)C23CC4CC(CC(C4)C2)C3)CC1	.	.	.	.	.	.
CCn1c(CSCc2ccc(C)cc2)nnc1SCC(=O)N1CCN(c2ccccc2)CC1	.	.	.	.	78	.
Cc1ccc2[nH]c(=O)c(CN(Cc3cccnc3)Cc3nnnn3CCN3CCOCC3)cc2c1	.	.	.	.	.	.
CCOC(=O)c1c(NC(=O)CSc2nnc(CNc3ccc(OC)cc3)n2C)sc(C)c1C	.	.	.	.	76.9	.
CN(C(=O)c1coc(=O)c2ccccc12)c1ccc(F)cc1	.	.	.	.	59	.
O=C(c1cccs1)N(Cc1ccco1)Cc1cc2ccccc2[nH]c1=O	74.8	.	.	.	67.3	.
CN1CCN(CCC(=O)Nc2ccccc2Cl)CC1	/	.	.	/	/	/
COC(=O)c1ccccc1NC(=O)c1ccc(COc2cc(C)cc(C)c2)o1	.	.	31	.	.	.
CCOC(=O)CN1N=C(/C=C/c2ccc(C)cc2)CCC1=O	.	.	.	.	.	.
CCOCCCN(C(=O)Cn1nnc2ccccc21)C(C(=O)NCc1ccco1)c1ccncc1 (stereo unspecified)	.	.	.	.	.	.
Cc1ccccc1NC(=O)C1Cc2ccccc2C(=O)O1 (stereo unspecified)	71	.	.	.	.	.
O=C(Nc1sccc1C(=O)N1CCOCC1)c1cccnc1	.	.	.	.	.	.
NC(=O)CSc1nnc(C2CC2)n1Cc1ccccc1	.	.	.	.	.	.
COc1ccc(-c2cc(C(F)F)n3ncc(C(=O)N4CCN5CCCC5C4)c3n2)cc1 (stereo unspecified)	.	.	.	.	.	.
COC(=O)c1cc2ccsc2n1CC(=O)N(C)c1ccccc1	56	.	.	.	.	.
SMILES	CYP2C19 inhib	PostGolgi yeast	PostGolgi ctrl	CYP2C9 act	CYP2C9 inh	CYP2C19 activ
CCc1ccc(S(=O)(=O)NCCc2cn3ccsc3n2)s1	68	.	.	.	.	.
CS/C(=N\S(=O)(=O)c1ccc(N)cc1)NS(=O)(=O)c1cccs1	.	.	.	.	.	.
COCCn1c(SCC(=O)Nc2ccc3c(c2)OCCO3)nnc1-c1c[nH]c2ccccc12	.	.	.	.	58	.
COc1ccc(Nc2ccccc2)c(C)c1	.	.	.	.	.	.
O=C(Nc1ccccc1)N(Cc1ccccc1)CC(O)C(F)(F)F (stereo unspecified)	.	.	.	.	.	.
Cn1c(=O)c2c(nc(SCc3cccnc3)n2Cc2ccc(F)cc2)n(C)c1=O	.	.	.	.	.	.
O=C(Nc1nc2ccc(S(=O)(=O)N3CCCCC3)cc2s1)c1ccncc1	86	.	.	.	84	.
CCC(=O)N1c2ccccc2[C@@H](N(C(C)=O)c2ccccc2)C[C@H]1C	.	.	.	.	.	.
CC(C)CC(NS(=O)(=O)c1ccc2c(c1)oc(=O)n2C)C(=O)NCc1cccnc1 (stereo unspecified)	53.4	.	.	.	.	.
Cc1nc2cc(C(F)(F)F)ccc2n1C1CCN(CC(=O)N2CCOCC2)CC1	.	.	.	.	.	.
CC(NC(=O)Cn1cc(C(=O)C2CC2)c2ccccc21)c1ccccc1 (stereo unspecified)	59	.	.	.	.	.
N#CC1=C(N)Oc2n[nH]c(-c3cccs3)c2C1C1CCCCC1 (stereo unspecified)	.	.	.	.	.	.
CC(NC(=O)NCCCn1ccnc1)(C(F)(F)F)C(F)(F)F	90.8	.	.	.	68.3	.
Cc1ccc(SC(CC(=O)c2ccc(C)cc2)C(=O)O)cc1 (stereo unspecified)	.	.	.	.	95	.
CCCCNC(=O)C1CC(c2ccccc2[N+](=O)[O-])=NO1 (stereo unspecified)	.	.	.	.	.	.
COC(=O)Cn1c(=O)c2c(nc(Br)n2CC(=O)OC)n(C)c1=O	.	.	.	.	.	.
COC(=O)C1=C(C)NC(C)=C(C(=O)OC)C1c1ccccn1	.	.	.	.	83	.
CCOC(=O)c1ccc2nc(NC(=O)c3ccco3)sc2c1	/	.	.	/	/	/
COC(=O)C1=C(C)OC(N)=C(C#N)C1c1ccc(OC)c(OC)c1OC (stereo unspecified)	58	.	.	.	54	.
CCOC(=O)c1nn(-c2cccc(OC)c2)c(-c2ccccc2)c1C(=O)c1ccccc1	.	.	.	.	.	.
COc1ccc(C)cc1NC(=O)C1CC(=O)N(Cc2ccco2)C1 (stereo unspecified)	.	.	.	.	.	.
COc1cc(NC(=O)COc2ccc(-n3cnnn3)cc2)c(OC)cc1Cl	.	.	.	.	.	.
O=C(Nc1ccccc1)N1CC=C(c2ccc(F)cc2)CC1	56.5	.	.	.	.	.
CCc1ccc(C(=O)CSc2n[nH]c(C)n2)cc1	89	.	.	.	.	.
O=C1C=C(Nc2ccc(Cl)cc2)CC(c2ccc(Cl)cc2)C1 (stereo unspecified)	/	.	52	/	/	/
SMILES	CYP2C19 inhib	PostGolgi yeast	PostGolgi ctrl	CYP2C9 act	CYP2C9 inh	CYP2C19 activ
CCCCN(C)C(=O)c1c[nH]c2ccc(S(=O)(=O)N3CCOCC3)cc2c1=O	/	.	.	/	/	/
Cn1c(=O)c2cc(S(=O)(=O)N3CCOCC3)ccc2n(C)c1=O	.	.	.	.	.	.
CN(C)/N=C/C=C1\CC/C(=C\c2ccc(Br)cc2)C1=O	53.9	.	.	.	.	.
O=S(=O)(Nc1nc2ccc(S(=O)(=O)N3CCCCC3)cc2s1)c1ccccc1	.	.	.	.	99	.
COCCn1c(SCc2ccc(C(=O)OC)o2)nc2ccccc2c1=O	97.5	.	.	.	91.5	.
Cc1noc(C)c1COC(=O)CN(C)S(=O)(=O)c1ccc(Cl)cc1	.	.	.	.	.	.
O=C(Nc1ccccc1C(=O)NCCc1ccccc1)c1ccco1	53.9	.	.	.	71.1	.
Cc1cccc(CSc2ncnc3nc[nH]c23)c1	71.8	.	.	.	.	.
CCOC(=O)C1CCN(C(=O)CN2C(=O)C(CC)Oc3ccccc32)CC1 (stereo unspecified)	.	.	.	.	.	.

Bioassay records: PubChem BioAssay, several laboratories
